The entries come from a sample that favours hits as a whole.
Methyltransferases – Primary Screen for Target Class Profiling of Small Molecule Inhibitors of Methyltransferases. purified enzyme, MTase-Glo SAH luminescence; active compounds read low. calls only at 40 µM. 25,000 compounds, 3.9% hits; call rule not given here
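Each enzyme was reacted with SAM and its substrate, with compounds tested once at 40 uM; SAH formed was read by MTase-Glo luminescence.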
MTase-Glo counter – inhibits MTase-Glo coupling enzymes without methyltransferase | Potency, µM (top dose mostly 57.3 µM), for the others: at the top dose activity change, negative = inhibition, actives largely listed as inhibitors | 180 compounds, 6% hits | MTase-Glo coupled enzymes, SAH conversion luminescence, no MTase | shares compounds with Methyltransferases; active means well fitted inhibition curve with a large enough effect; inconclusive means small, poorly fitted or top-dose-only effect; further: potency means the concentration at half of the fitted maximal effect
* hit, by the source's call; i = inactive; ? = inconclusive; + = active, no number; [ ] = dose if it differs, or a comment. On the % scale 0 is the no-effect control and ±100 the full control effect.

SMILES | Methyltransferases | others
CC1CCCCN1CCCNC(=O)c1cc2c(s1)CN(C1CCCC1)C2 (stereo not given) | + | MTase-Glo counter=2%
COCCCN1C(=O)c2cc(-c3ccccc3)nn2CC1(C)C(=O)NCc1ccccc1 (stereo not given) | i
COc1ccc(CNC(=O)c2cnc3c(c2)N(C(=O)CCc2ccccc2)CCC3)cc1OC | i
CCCn1c(=O)c2ccc(C(=O)NC(C)CC)cc2n2c(=O)n(CC(=O)Nc3ccc(C)c(C)c3)nc12 (stereo not given) | i
CC1=CC(=O)[C@H]2C(C)(C)CCC[C@]2(C)[C@@]1(O)CO | i
Cc1ccc(N2C(=O)c3ccc(-c4ccco4)n3CC2(C)C(=O)NC2CCCC2)cc1C (stereo not given) | i
C=CCNC(=O)c1ccc2c(=O)[nH]c3c(C(=O)NC(C)C)sc(=S)n3c2c1 | i
COc1ccc(OC)c(CCNC(=O)CCc2nnc3n(Cc4ccc(F)cc4)c(=O)c4ccccc4n23)c1 | i
Cn1cc2c3c(cccc31)CN(C(=O)c1ccccc1F)CC2 | + | MTase-Glo counter=-3%
Cn1ncc2c(N3CCN(S(N)(=O)=O)CC3)nc(C3CCCC3)nc21 | + | MTase-Glo counter=?
CN(C)CCOCC1(C)COc2ccc(C(=O)Nc3ccc4[nH]ccc4c3)cc2N1 (stereo not given) | + | MTase-Glo counter=-1%[85.7 µM]
COc1ccccc1CNC(=O)c1ccc2c(=O)nc3c(-c4cccc(F)c4)n[nH]n3c2c1 | i
C=CCn1c(=O)c2ccc(C(=O)NC(C)C)cc2n2c(=O)n(CC(=O)NCCc3ccccc3)nc12 | i
CC1(C(=O)NCc2ccccc2)Cn2c(ccc2-c2ccco2)C(=O)N1CCC1=CCCCC1 (stereo not given) | i
CN(Cc1cn(C)c2ccccc12)C1CCc2nn(CC3CC3)c(=O)n2CC1 (stereo not given) | i
O=c1[nH]c2ccc(S(=O)(=O)N3CCN(c4ccc(F)cc4)CC3)cc2[nH]1 | i
COC(=O)[C@@H]1Cc2ncn(Cc3ccc(Cl)cc3)c2CN1CCCc1ccccc1 | + | MTase-Glo counter=11µM*
COc1ccc(CN2C(=O)c3cc4ccccc4n3CC2(C)C(=O)NCc2ccccc2OC)cc1 (stereo not given) | i
COc1ccc(NC(=O)CSc2nnc3n(Cc4ccccc4)c(=O)c4ccccc4n23)cc1 | i
COc1ccc(C(=O)Cn2nc3n(C)c(=O)c4ccc(C(=O)NC5CCCC5)cc4n3c2=O)cc1 | i
CCCn1c(=O)c2cc(F)ccc2n2c(SCC(=O)Nc3ccccc3OC)nnc12 | i
COCCNC(=O)c1cc(N2CCOCC2)cc2c1OCCN2C | i
CC(C)OCCCn1c(=O)c2ccccc2n2c(SCC(=O)Nc3cccc(Cl)c3)nnc12 | i
COc1ccc(-c2cc3n(n2)CC(C)(C(=O)NCc2ccccc2)N(CCc2ccc(Cl)cc2)C3=O)cc1 (stereo not given) | i
Cc1c(OCC(=O)OCc2ccccc2)ccc2c(-c3ccccc3)cc(=O)oc12 | i
SMILES | Methyltransferases | others
CC(C)CNC(=O)c1ccc2c(=O)nc3c(-c4cccc(F)c4)n[nH]n3c2c1 | i
CC1(C(=O)NC2CCCCC2)Cn2c(nc3ccccc32)C(=O)N1Cc1cccs1 (stereo not given) | i
CC(C)CCNC(=O)C1(C)Cn2nc(C(=O)N3CCOCC3)cc2C(=O)N1C (stereo not given) | i
CC(=O)N1CC2(CCCN2Cc2cccc(C(N)=O)c2)Cc2ccccc21 (stereo not given) | i
Cc1cc2c(cc1C1(c3ccc(C(=O)O)cn3)CC1)C(C)(C)CCC2(C)C | i
C=C1C(=O)O[C@H]2[C@H]1[C@@H](OC(=O)C(C)CO)C[C@@]1(C)[C@H](O)CCC(=O)[C@H]21 (stereo not given in full) | i
O=C(c1cc(-c2ccccc2)n[nH]1)N1CCc2c(nc(-c3ccccc3)[nH]c2=O)C1 | + | MTase-Glo counter=4%
CC1(C(=O)NC2CCCCCC2)Cn2nc(-c3ccco3)cc2C(=O)N1Cc1cccs1 (stereo not given) | i
CC(C)Cn1c(=O)c2ccccc2n2c(=O)n(CC(=O)Nc3ccccc3F)nc12 | i
CN1CCN(c2nc3cc(C(F)(F)F)ccc3n3cccc23)CC1 | i
CN(CCO)C[C@@H]1CN(C(=O)CCc2nc3ccc(F)cc3[nH]2)C[C@@H]1CO | i
Cc1noc(C)c1-c1cc(-c2ccc(CN(C)C)cc2)cn2cncc12 | + | MTase-Glo counter=-17%[85.7 µM]
Cc1[nH]c2ccccc2c1CCNC(=O)c1ccccc1F | i
CSc1cccc(NS(=O)(=O)c2ccc3[nH]c4c(c3c2)CCCC4)c1 | i
CC1(C(=O)NC2CCCCC2)Cn2c(cc3occc32)C(=O)N1Cc1cccnc1 (stereo not given) | i
CCCCN1C(=O)c2cc(C(=O)Nc3ccc(F)cc3Cl)nn2CC1(C)C(=O)NC1CCCC1 (stereo not given) | i
COc1cccc(N2C(=O)c3cc4sccc4n3CC2(C)C(=O)NC2CCCC(C)C2C)c1 (stereo not given) | i
CCN(CCc1nc2ccc(C)cc2[nH]1)C(=O)c1ccccc1C1CCNC1 (stereo not given) | + | MTase-Glo counter=2%
Cn1cc(-c2cc3c(ccn3Cc3ccncc3)c(N3CCOCC3)n2)cn1 | + | MTase-Glo counter=-3%[85.7 µM]
COc1ccccc1NC(=O)CSc1nnc2n(CCc3ccccc3)c(=O)c3ccccc3n12 | i
O=c1c2ccccc2n2c(=O)n(Cc3ccc(F)cc3Cl)nc2n1Cc1ccccc1 | i
COc1ccc(NC(=O)CCc2nnc3n(Cc4ccccc4Cl)c(=O)c4ccccc4n23)cc1OC | i
Cc1ccc(C)c(N2CCN(C(=O)c3cc4n(n3)CC(C)(C(=O)NCCC(C)C)N(C)C4=O)CC2)c1 (stereo not given) | i
C=CCn1c(=O)c2ccc(C(=O)NC(C)C)cc2n2c(=O)n(CC(=O)Nc3ccc(C)cc3C)nc12 | i
CC(C)=CC/C=C(/C)[C@H]1CC[C@]2(C)[C@@H]1[C@H](O)CC1[C@@]3(C)CC[C@H](O)C(C)(C)[C@@H]3[C@@H](O[C@@H]3O[C@H](CO)[C@@H](O)[C@H](O)[C@H]3O[C@@H]3O[C@@H](C)[C@H](O)[C@@H](O)[C@H]3O)C[C@]12C (stereo not given in full) | i
SMILES | Methyltransferases | others
CC(C)NC(=O)c1ccccc1OCC1CCCN(Cc2cn(C)c3ccccc23)C1 (stereo not given) | + | MTase-Glo counter=4%
CCCC1c2ccc(C)n2CCN1C(=O)Nc1ccc(C)cc1C (stereo not given) | i
C=C1C(=O)OC2C1C(O)CC1(C)C(O)CCC(C=O)C21 (stereo not given) | i
CC1(C(=O)NC2CCCCCCC2)Cn2c(cc3sccc32)C(=O)N1C1CCCC1 (stereo not given) | i
C=CCc1ccc(O[C@@H]2O[C@H](CO)[C@@H](O)[C@H](O)[C@H]2O)c(O[C@@H]2O[C@H](CO)[C@@H](O)[C@H](O)[C@H]2O)c1 | i
Cc1ccc(CN2C(=O)c3cc4ccccc4n3CC2(C)C(=O)NCCC(C)C)cc1 (stereo not given) | i
COC(=O)c1ncn2c1C(=O)N(c1ccc(OC)c(Cl)c1)C(C)(C(=O)NC1CCCC1)C2 (stereo not given) | i
CN1C(=O)c2cc3ccccc3n2CC1(C)C(=O)NCC(=O)NCCCc1ccccc1 (stereo not given) | i
CC1CCN(S(=O)(=O)c2ccc3c(ccn3CC(=O)NC3CCCc4ccccc43)c2)CC1 (stereo not given) | i
COc1cc2c(Oc3ccc(NC(=O)C4(C(=O)Nc5ccc(F)cc5)CC4)cc3F)ccnc2cc1OCCCN1CCOCC1 | i

Source: PubChem BioAssay (National Center for Advancing Translational Sciences (NCATS))
